About 83,000 compounds went through this panel and 20% of them were active in at least one assay; those are over-represented in the sample as a whole.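 In brief: 96-well plates, 48 h treatment, single concentration, percent growth endpoint.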 Values without a mark were called inactive. Active and inactive are the calls of the source. The calls were made as follows: active = growth percent below 10; inactive = the rest.
How the values were obtained:
Experiment in all cases: NCI-60 one-dose screen, 48 h (100 = growth as untreated, 0 = no growth, -100 = all killed)
Settings in all cases: 10 µM unless noted
NCI-H23 lung = tested on: NCI-H23 lung
NCI-H226 lung = tested on: NCI-H226 lung
NCI-H322M lung = tested on: NCI-H322M lung
HOP-62 NSCLC = tested on: HOP-62 NSCLC
NCI-H460 lung = tested on: NCI-H460 lung
HOP-92 NSCLC = tested on: HOP-92 NSCLC
NCI-H522 lung = tested on: NCI-H522 lung
A549/ATCC NSCLC = tested on: A549/ATCC NSCLC
786-0 renal = tested on: 786-0 renal
COLO 205 colon = tested on: COLO 205 colon
DU-145 prostate = tested on: DU-145 prostate
K-562 leukemia = tested on: K-562 leukemia
MALME-3M melanoma = tested on: MALME-3M melanoma
MDA-MB-231 breast = tested on: MDA-MB-231 breast
RXF 393 renal = tested on: RXF 393 renal
SF-268 CNS = tested on: SF-268 CNS
SF-295 CNS = tested on: SF-295 CNS
SF-539 CNS = tested on: SF-539 CNS
UACC-257 melanoma = tested on: UACC-257 melanoma
M14 melanoma = tested on: M14 melanoma

SMILES	growth (NCI-H23 lung)	growth (NCI-H226 lung)	growth (NCI-H322M lung)	growth (HOP-62 NSCLC)	growth (NCI-H460 lung)	growth (HOP-92 NSCLC)	growth (NCI-H522 lung)	growth (A549/ATCC NSCLC)	growth (786-0 renal)	growth (COLO 205 colon)	growth (DU-145 prostate)	growth (K-562 leukemia)	growth (MALME-3M melanoma)	growth (MDA-MB-231 breast)	growth (RXF 393 renal)	growth (SF-268 CNS)	growth (SF-295 CNS)	growth (SF-539 CNS)	growth (UACC-257 melanoma)	growth (M14 melanoma)
C/C(=N/O)c1ccc(NC(=O)Cn2nc(-c3ccc(Cl)cc3)nc2N)cc1	92.7%	82.9%	92.4%	88.8%	100%	99.2%	68.7%	79.3%	109%	101%	104%	99.3%	102%	82.7%	100%	89.2%	107%	97.3%	73%	107%
Cc1c(C(C)(C)C)cc(C(C)(C)C)c2c1CN(C)CO2	102%	111%	105%	103%	123%	112%	93.4%	111%	105%	105%	112%	99.4%	95.5%	110%	122%	103%	103%	103%	99.5%	118%
Cc1cn([C@]2(CF)O[C@H](CO)C2C)c(=O)[nH]c1=O (stereo not given in full)	111%	111%	108%	62.8%	125%	107%	87.1%	109%	101%	108%	124%	104%	113%	116%	101%	112%	121%	110%	103%	118%
CCOc1ccc(NC(=O)Nc2cc(C(C)C)ccc2C)cc1	79.2%	92.8%	90.8%	95%	106%	55.1%	46.4%	36.6%	13%	98.7%	93.2%	85%	105%	16.7%	-31.8% (active)	69.2%	104%	90%	66.4%	93.4%
Cc1cc2nc(-c3c(N)ncc(C#N)c3-c3ccc(Cl)cc3)[nH]c2cc1C	50%	91.7%	81.1%	83.5%	43.2%	10.6%	41.2%	36.4%	75.1%	67.4%	31.9%	62.9%	63%	66.4%	70.9%	73.4%	58.3%	-9.94% (active)	51.9%	53.7%
O=C(NCCNc1nccc(-c2c(-c3cccc(O)c3)nc3sccn23)n1)Nc1cccc(C(F)(F)F)c1	96.2%	97%	76.8%	83.5%	80.1%	54.5%	-5.9% (active)	39.3%	79.4%	53.2%	89%	70.6%	23.6%	37.7%	26.3%	26.2%	75.5%	98.5%	25.3%	-21.7% (active)
COc1cc(-c2nc(SCC(=O)Nc3ccc(C(C)=O)cc3)[nH]c(=O)c2C#N)cc(OC)c1OC	38.4%	58.5%	45.3%	20.7%	5.79% (active)	10.3%	-14.5% (active)	19.8%	35.5%	-16.2% (active)	14.1%	0.453% (active)	69.5%	19.7%	24.6%	26.9%	3.4% (active)	-22.9% (active)	53.7%	5.17% (active)
